# The full ranking holds about 39,000 sequences; the median of “fluorescence intensity (a.u.)” is about 4,300, and the highest 2% start at about 39,000. What follows is part of a selection rich in the highest values, with near analogues and random picks from the rest.
# Target: T1, OsSMF1 (Oryza sativa, UniProt Q6ZLB0 1-436)
# T1 sequence: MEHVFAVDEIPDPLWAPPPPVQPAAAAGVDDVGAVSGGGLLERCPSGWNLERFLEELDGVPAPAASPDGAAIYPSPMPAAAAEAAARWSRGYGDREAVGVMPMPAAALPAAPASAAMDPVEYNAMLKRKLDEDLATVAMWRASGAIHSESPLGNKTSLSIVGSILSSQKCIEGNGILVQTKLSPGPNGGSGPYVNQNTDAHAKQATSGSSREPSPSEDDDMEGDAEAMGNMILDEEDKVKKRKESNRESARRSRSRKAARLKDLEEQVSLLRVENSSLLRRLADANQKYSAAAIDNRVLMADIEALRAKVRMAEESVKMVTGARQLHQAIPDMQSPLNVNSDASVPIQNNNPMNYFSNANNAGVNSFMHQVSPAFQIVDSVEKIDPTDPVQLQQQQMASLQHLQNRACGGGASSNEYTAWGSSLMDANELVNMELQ
# Assay: protein-binding microarray (RPBM); PBS, 2% BSA, 51.3 ng/ul salmon testes DNA, 50 uM zinc acetate, 200 nM TF, 25 C, 1 h; high values mean tight binding
# Conditions: protein: recombinant; tags: N-terminal polyhistidine and DsRed monomer fusion (pET32a); chain copies: 2; label: CyDye5-dUTP incorporated in the synthesized complementary strand; 3' TTTTT single-stranded linker to array surface; dsDNA, one strand shown
# In short: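 Polyhistidine-tagged DsRed fusions of transcription factors, joined at the N-terminus, were expressed in E. coli BL21-CodonPlus and isolated on Ni–NTA. They were incubated at 200 nM for 1 h at 25 °C on a custom Agilent array, double-stranded and BSA-blocked, in PBS with 2% BSA, salmon testes DNA and 50 µM zinc acetate. The binding signal is per-feature fluorescence intensity (arbitrary units) read on an Axon 4000B scanner after washing.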
row,Sequence,binding signal
1,TCGCCACCGCCACGTCATCTCCCCACCCTCCTCCTCTTCCCGGAGTCACCTAGTGCAG,44700 fluorescence intensity (a.u.)
2,AATCGCGAGATATCCACGTGAGATTGCGCAGCGAGACGCGCGGAGTCACCTAGTGCAG,5140 fluorescence intensity (a.u.)
3,CCTTAGGCTACGTTGGCTTTTGCATTTTGGCGTGGATTTTCGGAGTCACCTAGTGCAG,14400 fluorescence intensity (a.u.)
4,ACATGGGCCGCAATCAGGTCACGTGGCTAGGCCTTGGGCCCGGAGTCACCTAGTGCAG,3230 fluorescence intensity (a.u.)
5,GCGGAGGAGGCAAGGAGATCAGGCGGCAGAGGAAAGGGGCCGGAGTCACCTAGTGCAG,3280 fluorescence intensity (a.u.)
6,AGCTAGTACCTCACATGCATTCATCTTGCTTGCAATCCGTCGGAGTCACCTAGTGCAG,45100 fluorescence intensity (a.u.)
7,CATGCTATGTGCTCAAAGGGCAACGGTCGACGTGTGCCTTCGGAGTCACCTAGTGCAG,4110 fluorescence intensity (a.u.)
8,AACAATAACAAGATTAAAATAAACTTCACACGTTGTAATGCGGAGTCACCTAGTGCAG,3160 fluorescence intensity (a.u.)
9,TAAATTTCAAATTCGTGCCACATAGGTCCTTTTCCTCACACGGAGTCACCTAGTGCAG,4670 fluorescence intensity (a.u.)
10,GGCGAAGAATGCAGACATGACACGGACCCATCGACGCGGGCGGAGTCACCTAGTGCAG,3340 fluorescence intensity (a.u.)
11,ATCATAGTATGCCGTACGGCCTGGACCTTCTGTCACGTGGCGGAGTCACCTAGTGCAG,5660 fluorescence intensity (a.u.)
12,TTGTTGGTGTTTCCTCGTCCGCGTCGTCGGTTGCATTCTCCGGAGTCACCTAGTGCAG,3190 fluorescence intensity (a.u.)
13,GGGAGGAAGAAGAAAGGGAGAGAGAGGGGATGACATGTGGCGGAGTCACCTAGTGCAG,5680 fluorescence intensity (a.u.)
14,CTTGTGGCCCATTAATGGCTCGCGTCGGCCTAATTTTGTGCGGAGTCACCTAGTGCAG,4450 fluorescence intensity (a.u.)
15,CGGTGATCCCATACTTGGCACGTACACGTGCCCTCTTGATCGGAGTCACCTAGTGCAG,6030 fluorescence intensity (a.u.)
16,GCGGAAAGGGAAAGGCCCGACGAATGGGAGGAATCATATACGGAGTCACCTAGTGCAG,40300 fluorescence intensity (a.u.)
17,GCTAGGTTCAACGTCATGCCTCATGTTGTCTATTGCTGTTCGGAGTCACCTAGTGCAG,4070 fluorescence intensity (a.u.)
18,TTAATGCATACTGACAGCTGTTTATGTGCTTCAAATTTACCGGAGTCACCTAGTGCAG,4700 fluorescence intensity (a.u.)
19,TTGAACCCCGTGTACATCAACAAACCACGTGTCCATCAAGCGGAGTCACCTAGTGCAG,6220 fluorescence intensity (a.u.)
20,TCGGCCGTCGGATCGCGCGCGAAACGCTGTGATGTGCTGGCGGAGTCACCTAGTGCAG,4480 fluorescence intensity (a.u.)
21,GCCCGGAAGCTAGCGCCTCGTCGACTTGGGCGGCGGCTGACGGAGTCACCTAGTGCAG,18000 fluorescence intensity (a.u.)

row,Sequence,binding signal
1,ACCCAACGGTGATGATGTCAGCTGACGTGGCGCCCCGGAGCGGAGTCACCTAGTGCAG,40500 fluorescence intensity (a.u.)
2,CCCTTCGTCGACACGCACCCCTGACCTCATATTTTCGCTTCGGAGTCACCTAGTGCAG,5650 fluorescence intensity (a.u.)
3,TGAACCTCGAAGATGCAAATATGTAGTAGTACGTAGGTCCCGGAGTCACCTAGTGCAG,3310 fluorescence intensity (a.u.)
4,TAGCATAGCCAACTGCTGACTCCAAATTATCTATAGTCAACGGAGTCACCTAGTGCAG,3850 fluorescence intensity (a.u.)
5,CTCATCGTCCTCCACGTGTCCACCCATACACGTGTCGCCACGGAGTCACCTAGTGCAG,29800 fluorescence intensity (a.u.)
6,TCGGCATGGGCGGTGGCGCTGGCGCGTCCTCCGATCCCGTCGGAGTCACCTAGTGCAG,19900 fluorescence intensity (a.u.)
7,ACACATGCTTCAAGTGGCTAAGAGGGCATCCTCCCTTTTACGGAGTCACCTAGTGCAG,16000 fluorescence intensity (a.u.)
8,CTTGGATCCAACGGCCACGGCTCTCTCATCGCCGCGCCCCCGGAGTCACCTAGTGCAG,46100 fluorescence intensity (a.u.)
9,AAATGGATGATAAGTATAATTACTTAGAGCAAGTTTAATACGGAGTCACCTAGTGCAG,65500 fluorescence intensity (a.u.)
10,GTTACATACTGTGATAGTTTGTTTAATGCTAAATCTAGTACGGAGTCACCTAGTGCAG,43300 fluorescence intensity (a.u.)
11,GCGCCGCGGTGGAGGCGAGTGGGCGACACGTGGGAAGTGGCGGAGTCACCTAGTGCAG,6610 fluorescence intensity (a.u.)
12,TTACTGGTGATATTTATTTTGACAAGTGCTTTTATTTGTACGGAGTCACCTAGTGCAG,3930 fluorescence intensity (a.u.)
13,GAAGATAGTACTAACTATATTTTGTAACGGAGAGATTGTTCGGAGTCACCTAGTGCAG,4130 fluorescence intensity (a.u.)
14,TATGGTGATCCTAGCGATGAAACCGCCTAGCCCCGTTAGGCGGAGTCACCTAGTGCAG,64600 fluorescence intensity (a.u.)
15,CATGGTGATGATGGCGGCGGGCGTCCGTCAGCGCCCGCACCGGAGTCACCTAGTGCAG,5860 fluorescence intensity (a.u.)
16,AAACGGATAAGTTAGTAAGTAATTTCTTCCCTCCTAATTTCGGAGTCACCTAGTGCAG,45900 fluorescence intensity (a.u.)
17,CCACGCGTCGTCGACGTACTGCGCGATGACGGCGGACTCGCGGAGTCACCTAGTGCAG,4700 fluorescence intensity (a.u.)
18,AACGTCAAGTACTCACGTGGTCCACGAATATTTAAGCCTACGGAGTCACCTAGTGCAG,4480 fluorescence intensity (a.u.)
19,CCTACCACTGTTGAGTAACCACGTCTTTCGACGTATGCAGCGGAGTCACCTAGTGCAG,6930 fluorescence intensity (a.u.)
20,TATCAAATTATAGCGCAATTAGGCTCAAAAGATTCAGATTCGGAGTCACCTAGTGCAG,26600 fluorescence intensity (a.u.)
21,CCCACCTTTCAAATTCCACGTCCGCCAATAATATTATTACCGGAGTCACCTAGTGCAG,6710 fluorescence intensity (a.u.)
